# In PubChem BioAssay (EPA / NIEHS):
# The source made the active and inactive calls. Rule for the calls: active = hit-call score of the fitted dose curve at least 0.9, where 1 is the maximum; inactive = score below 0.9.
# Tests used:
# [1] = ATG_CRE_CIS: Attagene CIS-FACTORIAL HepG2 Assay for human cAMP Responsive Element (CRE) binding protein 3 (AID 2282926); settings: HepG2 CRE cis-reporter, Attagene multiplexed mRNA; actives raise or lower the signal
# Method in brief: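 We dosed HepG2 cells bearing multiple cis-promoter reporter units for 24 h and measured reporter mRNA by RT-PCR with capillary electrophoresis detection. Bidirectional concentration-response fitting used DMSO as negative control.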
# [2] = target: CCAAT/enhancer-binding protein beta (Homo sapiens) (UniProt P17676); test: ATG_C_EBP_CIS: Attagene CIS-FACTORIAL HepG2 Assay for human CCAAT/Enhancer Binding Protein (C/EBP) beta (AID 2282927); settings: HepG2 Attagene cis-factorial transcription factor reporter; actives raise or lower the signal
# Method in brief: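 HepG2, transient MRTU transfection, 24 h treatment. RT-PCR plus CE fluorescence; DMSO negative control, bidirectional fit.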
# [3] = ATG_CMV_CIS: Attagene CIS-FACTORIAL HepG2 Assay for human CMV (Internal Marker) (AID 2282928); settings: HepG2 CMV promoter reporter, transcription factor profiling; actives raise or lower the signal;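 note: endpoint acts as a background internal control marker rather than a target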
# Method in brief: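 After transient transfection of HepG2 with reporter transcription units driven by cis-regulatory promoters, cells receive test chemical for 24 h. Labeled reporter amplicons, digested with HpaI, are sized and quantified by capillary electrophoresis against DMSO.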
# [4] = ATG_DR4_LXR_CIS: Attagene CIS-FACTORIAL HepG2 Assay for human Liver X Receptor (LXR), DR4 submotif (AID 2282929); settings: HepG2 Attagene DR4 cis-reporter, mRNA transcription; actives raise or lower the signal
# Method in brief: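 HepG2 cells were transiently transfected with multiple cis-regulated reporter units and dosed for 24 hours. The DR4 reporter mRNA was quantified by RT-PCR, 6-FAM labelling and capillary electrophoresis. Bidirectional fits used DMSO as baseline.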
# [5] = target: Aryl hydrocarbon receptor (Homo sapiens) (UniProt P35869); test: ATG_Ahr_CIS: Attagene CIS-FACTORIAL HepG2 Assay for human Aryl Hydrocarbon Receptor (Ahr) (AID 2282930); settings: HepG2 AhR cis-factorial reporter transcription; actives raise or lower the signal
# Method in brief: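 Endogenous factor activity is tracked through cis-promoter reporter units transfected into HepG2 cells. Transcript levels at 24 h are read by fluorescent RT-PCR and capillary electrophoresis, with activity in either direction scored relative to DMSO.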
# [6] = ATG_AP_1_CIS: Attagene CIS-FACTORIAL HepG2 Assay for human Activator Protein 1 (AP-1) (AID 2282931); settings: HepG2 Attagene cis-factorial AP-1 reporter mRNA; actives raise or lower the signal
# Method in brief: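 HepG2 cells transiently transfected with cis-element-driven reporter transcription units, dosed for 24 hours. Reporter mRNA measured by RT-PCR, 6-FAM labelling, HpaI digestion and capillary electrophoresis. Bidirectional fitting against DMSO baseline.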
# [7] = ATG_AP_2_CIS: Attagene CIS-FACTORIAL HepG2 Assay for human Activator Protein 2 (AP-2) (AID 2282932); settings: HepG2 AP-2 cis-reporter, Attagene transcription factor profiling; actives raise or lower the signal
# Method in brief: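 HepG2 cells transiently transfected with cis-element reporter units and exposed for 24 h. Reporter mRNA measured by RT-PCR, FAM labelling, HpaI digestion and capillary electrophoresis. Changes in either direction fitted relative to DMSO.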
# [8] = ATG_BRE_CIS: Attagene CIS-FACTORIAL HepG2 Assay for human Bone Morphogenetic Protein (BMP) Response Element (BRE) (AID 2282933); settings: HepG2 BMP response element reporter, Attagene transcription factor profiling; actives raise or lower the signal
# Method in brief: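 Read-out: reporter mRNA induction quantified by RT-PCR and capillary electrophoresis after 24 h chemical exposure of transfected HepG2 cells. Endogenous factor activity on the BMP response element; gain or loss fitted against DMSO baseline.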
# [9] = target: Retinoic acid receptor alpha (Homo sapiens) (UniProt P10276); test: ATG_DR5_RAR_CIS: Attagene CIS-FACTORIAL HepG2 Assay for human Retinoic Acid Receptor Alpha (RARE), DR5 submotif (AID 2282934); settings: HepG2 Attagene cis-factorial RARE DR5 reporter, mRNA; actives raise or lower the signal;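 for AC50: reporter responds to endogenous RAR alpha beta and gamma in HepG2 not RARA alone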
# Method in brief: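 After 24 h of chemical exposure, transiently transfected HepG2 cells were lysed for total RNA; the DR5-regulated reporter transcript was quantified via RT-PCR and capillary electrophoresis, with activity fitted bidirectionally against DMSO.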
# [10] = target: Transcription factor E2F1 (Homo sapiens) (UniProt Q01094); test: ATG_E2F_CIS: Attagene CIS-FACTORIAL HepG2 Assay for human E2F Transcription Factor 1 (AID 2282935); settings: HepG2 Attagene cis-reporter, E2F reporter RNA transcripts; actives raise or lower the signal
# Method in brief: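 Endogenous E2F1 activity read through cis-promoter reporter units transfected into HepG2. After 24 h compound treatment, reporter mRNA measured by RT-PCR, HpaI digestion and capillary electrophoresis. Bidirectional fit versus DMSO.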
# [11] = ATG_E_Box_CIS: Attagene CIS-FACTORIAL HepG2 Assay for human Enhancer Box (E-box) (AID 2282936); settings: HepG2 E-box cis-reporter transcription, actives raise or lower the signal
# Method in brief: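 HepG2 cells transiently transfected with multiplexed cis-element reporter units, dosed 24 h; reporter mRNA quantified by RT-PCR, 6-FAM labelling, HpaI digestion and capillary electrophoresis. E-box (USF1) signal fitted bidirectionally vs DMSO.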
# [12] = ATG_EGR_CIS: Attagene CIS-FACTORIAL HepG2 Assay for human Early Growth Response 1 (EGR1) (AID 2282938); settings: HepG2 Attagene CIS-FACTORIAL EGR reporter mRNA; actives raise or lower the signal
# Method in brief: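 HepG2 cells transiently transfected with cis-element-driven multiplexed reporter units, dosed for 24 h. EGR1-element reporter mRNA quantified by RT-PCR, 6-FAM labelling, HpaI digestion and capillary electrophoresis; bidirectional fit versus DMSO.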
# [13] = ATG_M_19_CIS: Attagene CIS-FACTORIAL HepG2 Assay for M19 Transcription Factor (Internal Marker) (AID 2282939); settings: HepG2 Attagene CIS-FACTORIAL M19 internal marker reporter; actives raise or lower the signal
# Method in brief: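 Readout: fluorescent reporter-transcript fragments by capillary electrophoresis after RT-PCR. Human HepG2 liver cells carried transfected MRTU constructs reporting endogenous transcription-factor activity; exposure 24 h. Gain or loss of signal fitted relative to DMSO.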
# [14] = ATG_ERE_CIS: Attagene CIS-FACTORIAL HepG2 Assay for Estrogen Response Element (ERE) (AID 2282940); settings: HepG2 ERE cis-reporter, Attagene RNA transcript; actives raise or lower the signal
# Method in brief: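 Readout: reporter mRNA induction by RT-PCR, FAM-labelled primer extension, HpaI digestion and capillary electrophoresis, 24 h after dosing transfected HepG2 cells. Endogenous transcription factors act on cis-element-regulated reporters. Gain or loss fitted against DMSO.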
# [15] = ATG_Ets_CIS: Attagene CIS-FACTORIAL HepG2 Assay for human Erythroblast Transformation Specific (ETS) (AID 2282941); settings: HepG2 ETS cis-reporter transcription, actives raise or lower the signal
# Method in brief: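 Human HepG2 hepatoma cells were transiently transfected with promoter-driven reporter constructs and treated for 24 hours. Reporter transcripts were quantified by RT-PCR with fluorescent primer extension; bidirectional curve fitting used DMSO as reference.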
# [16] = ATG_FoxO_CIS: Attagene CIS-FACTORIAL HepG2 Assay for human Forkhead box O (FoxO) (AID 2282943); settings: HepG2 Attagene cis-reporter, FoxO element, mRNA; actives raise or lower the signal
# Method in brief: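 Transfected HepG2 reporter cells exposed to test chemical for 24 h; reporter RNA measured by reverse transcription, PCR and fluorescent capillary electrophoresis; curves fitted for increases and decreases against DMSO.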
# [17] = ATG_GATA_CIS: Attagene CIS-FACTORIAL HepG2 Assay for human GATA Binding Protein (AID 2282944); settings: HepG2 GATA cis-element reporter, Attagene multiplex mRNA; actives raise or lower the signal
# Method in brief: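 Read-out: fluorescent reporter mRNA fragments resolved by capillary electrophoresis after RT-PCR. Human liver HepG2 cells carried transiently transfected cis-regulated reporter constructs; chemicals incubated 24 h; gain or loss of signal fitted relative to DMSO.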
# [18] = ATG_GLI_CIS: Attagene CIS-FACTORIAL HepG2 Assay for human Zinc Finger Protein GLI1 (AID 2282945); settings: HepG2, Attagene cis-factorial reporter mRNA, GLI element; actives raise or lower the signal
# Method in brief: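 Transiently transfected HepG2 cells report endogenous transcription factor activity via cis-element-driven reporter units. After 24 h compound exposure, reporter mRNA was measured by RT-PCR with capillary electrophoresis; bidirectional fitting against DMSO baseline.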
# [19] = target: Hepatocyte nuclear factor 3-beta (Homo sapiens) (UniProt Q9Y261); test: ATG_FoxA2_CIS: Attagene CIS-FACTORIAL HepG2 Assay for human Forkhead box A2 (FOXA2) (AID 2282942); settings: HepG2 cis-reporter transcription factor activity, 24 h; actives raise or lower the signal
# Method in brief: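 HepG2 transiently transfected with a multiplexed cis-promoter reporter library read endogenous FOXA2 activity. After 24 h compound exposure, reporter mRNA was quantified by RT-PCR, HpaI digestion and capillary electrophoresis. Bidirectional fit against DMSO.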
# [20] = ATG_M_61_CIS: Attagene CIS-FACTORIAL HepG2 Assay for M61 Transcription Factor (Internal Marker) (AID 2282937); settings: HepG2 Attagene CIS-FACTORIAL M61 internal marker reporter; actives raise or lower the signal
# Method in brief: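 HepG2 cells transiently transfected with multiplexed cis-promoter reporter units reporting endogenous transcription factor activity, measured 24 h after dosing. Reporter mRNA quantified by RT-PCR and capillary electrophoresis; bidirectional fit against DMSO baseline.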
# Sequence of Transcription factor E2F1 (Homo sapiens) (Q01094 whole entry, looked up): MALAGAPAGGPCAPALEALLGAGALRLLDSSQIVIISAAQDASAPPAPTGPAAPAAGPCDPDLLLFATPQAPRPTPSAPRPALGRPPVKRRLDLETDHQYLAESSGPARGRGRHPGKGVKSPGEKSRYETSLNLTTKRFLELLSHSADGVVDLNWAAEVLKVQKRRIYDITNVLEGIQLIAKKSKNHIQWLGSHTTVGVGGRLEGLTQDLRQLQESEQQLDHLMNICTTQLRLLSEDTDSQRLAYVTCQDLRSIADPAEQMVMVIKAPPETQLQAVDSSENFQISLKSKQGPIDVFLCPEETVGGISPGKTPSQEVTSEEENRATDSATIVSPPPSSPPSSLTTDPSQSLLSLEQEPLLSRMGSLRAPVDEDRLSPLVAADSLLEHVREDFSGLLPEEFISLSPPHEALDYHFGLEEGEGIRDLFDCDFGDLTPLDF
# Sequence of Retinoic acid receptor alpha (Homo sapiens) (P10276 whole entry, looked up): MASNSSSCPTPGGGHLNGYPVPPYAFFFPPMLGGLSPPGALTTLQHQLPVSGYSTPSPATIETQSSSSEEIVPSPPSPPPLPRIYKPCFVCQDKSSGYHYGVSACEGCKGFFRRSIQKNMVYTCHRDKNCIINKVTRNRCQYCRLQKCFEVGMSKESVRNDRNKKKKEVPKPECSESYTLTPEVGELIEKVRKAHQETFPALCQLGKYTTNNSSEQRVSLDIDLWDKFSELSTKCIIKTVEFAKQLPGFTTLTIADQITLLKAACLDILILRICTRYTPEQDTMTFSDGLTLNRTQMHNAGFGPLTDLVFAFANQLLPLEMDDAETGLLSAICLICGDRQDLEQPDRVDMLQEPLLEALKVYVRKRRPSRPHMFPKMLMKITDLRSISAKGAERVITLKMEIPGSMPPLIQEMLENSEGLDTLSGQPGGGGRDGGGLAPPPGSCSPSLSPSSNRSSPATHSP
# Sequence of Hepatocyte nuclear factor 3-beta (Homo sapiens) (Q9Y261 whole entry, looked up): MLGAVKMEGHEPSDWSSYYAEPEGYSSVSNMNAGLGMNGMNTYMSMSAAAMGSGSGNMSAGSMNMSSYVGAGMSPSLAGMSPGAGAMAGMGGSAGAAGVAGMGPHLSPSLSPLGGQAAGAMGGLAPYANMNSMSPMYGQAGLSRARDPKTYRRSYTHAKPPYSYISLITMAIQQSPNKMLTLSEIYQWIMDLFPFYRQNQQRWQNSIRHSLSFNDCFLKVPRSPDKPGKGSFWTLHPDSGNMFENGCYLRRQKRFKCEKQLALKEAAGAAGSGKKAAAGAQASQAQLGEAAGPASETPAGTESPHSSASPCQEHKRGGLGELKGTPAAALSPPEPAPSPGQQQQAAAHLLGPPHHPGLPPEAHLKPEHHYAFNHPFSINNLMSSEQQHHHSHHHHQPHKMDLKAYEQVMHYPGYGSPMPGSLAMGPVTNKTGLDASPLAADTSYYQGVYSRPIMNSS
# Sequence of Aryl hydrocarbon receptor (Homo sapiens) (P35869 whole entry, looked up): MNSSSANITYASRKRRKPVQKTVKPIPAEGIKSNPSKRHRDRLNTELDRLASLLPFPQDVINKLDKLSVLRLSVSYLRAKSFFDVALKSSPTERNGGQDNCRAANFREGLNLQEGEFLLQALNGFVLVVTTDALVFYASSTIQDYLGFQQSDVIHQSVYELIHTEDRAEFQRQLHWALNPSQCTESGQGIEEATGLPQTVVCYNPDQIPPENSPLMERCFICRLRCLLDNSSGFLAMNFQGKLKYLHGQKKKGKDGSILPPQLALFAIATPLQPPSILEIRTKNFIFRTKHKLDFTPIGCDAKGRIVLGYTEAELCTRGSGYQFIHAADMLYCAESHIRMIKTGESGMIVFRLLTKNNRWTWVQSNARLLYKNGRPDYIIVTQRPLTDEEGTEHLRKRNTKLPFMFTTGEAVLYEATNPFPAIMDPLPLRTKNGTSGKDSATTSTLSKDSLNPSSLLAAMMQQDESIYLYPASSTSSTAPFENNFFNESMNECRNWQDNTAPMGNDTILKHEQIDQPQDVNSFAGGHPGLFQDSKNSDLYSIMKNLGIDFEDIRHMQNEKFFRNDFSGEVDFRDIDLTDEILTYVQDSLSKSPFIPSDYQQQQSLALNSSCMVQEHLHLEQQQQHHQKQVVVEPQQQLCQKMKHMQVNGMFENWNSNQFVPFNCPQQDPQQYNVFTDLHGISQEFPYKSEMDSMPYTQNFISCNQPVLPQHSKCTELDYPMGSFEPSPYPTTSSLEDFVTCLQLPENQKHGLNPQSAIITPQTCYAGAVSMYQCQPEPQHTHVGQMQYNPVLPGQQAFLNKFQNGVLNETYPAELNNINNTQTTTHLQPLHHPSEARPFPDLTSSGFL
# Sequence of CCAAT/enhancer-binding protein beta (Homo sapiens) (P17676 whole entry, looked up): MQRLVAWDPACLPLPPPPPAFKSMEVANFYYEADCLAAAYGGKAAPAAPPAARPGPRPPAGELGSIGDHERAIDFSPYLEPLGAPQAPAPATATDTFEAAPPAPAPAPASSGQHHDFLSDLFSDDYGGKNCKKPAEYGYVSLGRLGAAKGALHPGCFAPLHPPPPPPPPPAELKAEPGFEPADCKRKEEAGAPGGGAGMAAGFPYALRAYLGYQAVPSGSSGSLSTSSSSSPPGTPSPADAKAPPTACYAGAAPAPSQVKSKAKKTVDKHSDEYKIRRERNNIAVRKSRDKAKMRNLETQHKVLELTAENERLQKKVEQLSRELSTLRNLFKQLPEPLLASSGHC
smiles,measurement,setting,value
O=C1CCCC1,outcome,[1],inactive
same,outcome,[2],inactive
same,outcome,[3],inactive
same,outcome,[4],inactive
same,outcome,[5],inactive
same,outcome,[6],inactive
same,outcome,[7],inactive
same,outcome,[8],inactive
same,outcome,[9],inactive
same,outcome,[10],inactive
same,outcome,[11],inactive
same,outcome,[12],inactive
same,outcome,[13],inactive
same,outcome,[14],inactive
same,outcome,[15],inactive
same,outcome,[16],inactive
same,outcome,[17],inactive
same,outcome,[18],inactive
CCCCNc1ccc(NCCCC)c2c1C(=O)c1ccccc1C2=O,outcome,[1],inactive
same,outcome,[2],inactive
same,outcome,[3],inactive
same,outcome,[4],inactive
same,outcome,[5],inactive
same,outcome,[6],inactive
same,outcome,[7],inactive
same,outcome,[8],inactive
same,outcome,[9],inactive
same,outcome,[10],inactive
same,outcome,[11],inactive
same,outcome,[12],inactive
same,outcome,[13],inactive
same,outcome,[14],inactive
same,outcome,[15],inactive
same,outcome,[19],inactive
same,outcome,[16],inactive
same,outcome,[17],inactive
same,outcome,[18],inactive
CC(=O)NS(=O)(=O)c1ccc(N)cc1,outcome,[1],inactive
same,outcome,[2],inactive
same,outcome,[3],inactive
same,outcome,[4],inactive
same,outcome,[5],inactive
same,outcome,[6],inactive
same,outcome,[7],inactive
same,outcome,[8],inactive
same,outcome,[9],inactive
same,outcome,[11],inactive
same,outcome,[20],inactive
same,outcome,[12],inactive
same,outcome,[13],inactive
same,outcome,[14],inactive
same,outcome,[15],inactive
same,outcome,[19],inactive
same,outcome,[16],inactive
same,outcome,[18],inactive
O=C(/C=C/C=C/c1ccc2c(c1)OCO2)N1CCCCC1,outcome,[1],inactive
same,outcome,[2],inactive
same,outcome,[3],inactive
same,AC50,[4],72.6 µM (active)
same,outcome,[5],inactive
same,outcome,[6],inactive
same,outcome,[7],inactive
same,AC50,[8],176 µM (active)
same,outcome,[9],inactive
same,outcome,[11],inactive
same,outcome,[20],inactive
same,AC50,[12],100 µM (active)
same,outcome,[13],inactive
same,outcome,[14],inactive
same,outcome,[15],inactive
same,outcome,[19],inactive
same,outcome,[16],inactive
same,outcome,[17],inactive
same,outcome,[18],inactive
CCOc1nc(F)cc2nc(S(=O)(=O)Nc3c(Cl)cccc3C(=O)OC)nn12,outcome,[1],inactive
same,outcome,[2],inactive
same,outcome,[3],inactive
same,outcome,[4],inactive
same,outcome,[5],inactive
same,outcome,[6],inactive
same,outcome,[7],inactive
same,outcome,[8],inactive
same,outcome,[9],inactive
same,outcome,[11],inactive
same,outcome,[20],inactive
same,outcome,[12],inactive
same,outcome,[13],inactive
same,outcome,[14],inactive
same,outcome,[15],inactive
same,outcome,[19],inactive
same,outcome,[16],inactive
same,outcome,[17],inactive
same,outcome,[18],inactive
C=CC(C)(C)C,outcome,[1],inactive
same,outcome,[2],inactive
same,outcome,[3],inactive
same,outcome,[4],inactive
same,outcome,[5],inactive
same,outcome,[6],inactive
same,outcome,[7],inactive
same,outcome,[8],inactive
same,outcome,[9],inactive
same,outcome,[11],inactive
same,outcome,[20],inactive
same,outcome,[12],inactive
same,outcome,[13],inactive
same,outcome,[14],inactive
same,outcome,[15],inactive
same,outcome,[19],inactive
same,outcome,[16],inactive
same,outcome,[18],inactive
CCCCCCCC/C=C\CCCCCCCC(=O)O,outcome,[1],inactive
same,outcome,[2],inactive
same,outcome,[3],inactive
same,AC50,[4],48.7 µM (active)
same,outcome,[5],inactive
same,AC50,[6],137 µM (active)
same,outcome,[7],inactive
same,outcome,[8],inactive
same,AC50,[9],85.9 µM (active)
same,outcome,[11],inactive
same,outcome,[20],inactive
same,outcome,[12],inactive
same,outcome,[13],inactive
same,outcome,[14],inactive
same,outcome,[15],inactive
same,outcome,[19],inactive
same,outcome,[16],inactive
same,outcome,[17],inactive
same,outcome,[18],inactive
CC(=O)[C@H]1[C@H](C#N)C[C@H]2[C@@H]3CC=C4C[C@@H](O)CC[C@]4(C)[C@H]3CC[C@@]21C,outcome,[1],inactive
same,outcome,[2],inactive
same,outcome,[3],inactive
same,outcome,[4],inactive
same,outcome,[5],inactive
same,outcome,[6],inactive
same,outcome,[7],inactive
same,outcome,[8],inactive
same,outcome,[9],inactive
same,outcome,[10],inactive
same,outcome,[11],inactive
same,outcome,[12],inactive
same,outcome,[13],inactive
same,outcome,[14],inactive
same,outcome,[15],inactive
same,outcome,[19],inactive
same,outcome,[16],inactive
same,outcome,[17],inactive
same,outcome,[18],inactive
